# Granule exo inh: blocks lytic granule exocytosis; TALL-104 LAMP-1 surface exposure, flow cytometry; cells stimulated with thapsigargin and PMA; inhibition, % at 10 µM; 0.66% of 360,000 active;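 active = inhibition above about 55%, limit read from the data; inconclusive = no clear call, values can overlap the other calls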
# ABCB6 inh 2: inhibitors of human ABC transporter ABCB6 | 0.19% of 360,000 active | fluorescence ratio to DMSO, % at 10 µM | Q9NP58 | K562-ABCB6 porphyrin accumulation, flow cytometry, 1 h; active compounds read low;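 active = fluorescence ratio to DMSO below 75%, the collection mean minus 3 SD; inconclusive = too few cells collected in the well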;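 note: signal is porphyrin accumulated inside mitochondria; 100% equals median channel fluorescence of DMSO control wells; lower ratio means ABCB6 inhibition with less porphyrin fluorescence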
# Target sequence (Q9NP58 whole entry, looked up): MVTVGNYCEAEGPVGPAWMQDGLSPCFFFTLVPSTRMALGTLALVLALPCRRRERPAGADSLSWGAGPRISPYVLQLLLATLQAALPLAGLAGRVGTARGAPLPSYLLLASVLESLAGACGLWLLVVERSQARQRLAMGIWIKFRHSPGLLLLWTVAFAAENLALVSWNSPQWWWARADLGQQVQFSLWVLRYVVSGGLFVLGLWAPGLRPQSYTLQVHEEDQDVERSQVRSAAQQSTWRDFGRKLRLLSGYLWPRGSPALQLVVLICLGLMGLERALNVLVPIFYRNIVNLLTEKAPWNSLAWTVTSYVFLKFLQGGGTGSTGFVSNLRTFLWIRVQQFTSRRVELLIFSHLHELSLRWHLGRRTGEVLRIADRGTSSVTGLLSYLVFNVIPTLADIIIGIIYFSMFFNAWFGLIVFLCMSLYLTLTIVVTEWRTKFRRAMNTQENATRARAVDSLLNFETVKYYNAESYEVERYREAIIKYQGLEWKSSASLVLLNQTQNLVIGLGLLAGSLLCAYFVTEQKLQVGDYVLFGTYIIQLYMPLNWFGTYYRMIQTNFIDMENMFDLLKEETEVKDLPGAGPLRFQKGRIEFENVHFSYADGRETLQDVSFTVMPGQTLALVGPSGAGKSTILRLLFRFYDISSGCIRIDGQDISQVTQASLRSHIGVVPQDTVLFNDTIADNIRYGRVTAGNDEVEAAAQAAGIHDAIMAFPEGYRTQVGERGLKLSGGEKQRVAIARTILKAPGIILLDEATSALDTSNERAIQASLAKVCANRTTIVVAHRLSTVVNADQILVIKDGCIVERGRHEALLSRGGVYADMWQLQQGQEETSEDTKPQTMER
# Myeloid diff MLP: promotes myeloid progenitor differentiation; ER-HoxA9 myeloid progenitors, lysozyme-GFP differentiation, flow cytometry; calls only at 10 µM; AID 624256; 1% of 360,000 active;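 active = normalized GFP-positive differentiation at or above the plate's own cutoff, the solvent-only control mean plus 3 SD; inconclusive = no clear call, values can overlap the other calls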;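 note: cells exposed to compound for four days before flow analysis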
# Active calls of the source: *; i = inactive; ? = inconclusive; + = active, no number; ! = not active in a repeat. Shown are actives, neighbours in structure and some others; about 1.8% of the full set was active somewhere.
SMILES,Granule exo inh,ABCB6 inh 2,Myeloid diff MLP
C[C@]12C=CC(=O)C=C1CC[C@@H]1[C@@H]2[C@@H](O)C[C@@]2(C)[C@H]1CC[C@]2(O)C(=O)CO,0.5,87.0,i
COc1ccc(NC2CCCN(C(=O)COc3ccc(C(C)=O)cc3)C2)cc1 (centres undefined),1.3,91.0,i
COc1cc(OC)cc(-c2c(C#Cc3ccsc3)c3cc(-c4ccc(C(N)=O)cc4)ccc3n2C)c1,94.4*,92.0,i
c1ccc(NC2=Nc3ccccc3CS2)cc1,-1.2,104.0,+
CCOc1ccc(NC(=S)N(CCc2c(C)[nH]c3ccc(C)cc23)Cc2ccncc2)cc1,-0.9,97.0,+
CCOC(=O)c1nnc(-c2ccc(C)cc2)nc1Oc1ccc(Cl)cc1Cl,4.1,96.0,i
Cc1cccc(-c2nc3c(c(=O)c4ccccc4n3C)c(=O)n2-c2ccccc2)c1,-3.8,92.0,i
C=CCNc1ncnc2c1ncn2[C@H]1CN(CCc2ccccc2)C[C@@H](CO)O1,1.4,97.0,i
O=C(Nc1ccc(Cl)cc1)NN1CC(=O)N(c2cccc(C(F)(F)F)c2)CC1=O,1.4,98.0,i
O=C(CC1SC(N2CCCCC2)=NC1=O)Nc1ccc(C(=O)NCCc2ccc(F)cc2)cc1 (centres undefined),1.0,101.0,+
CC(C)N1CCC(C)(C(=O)Nc2ccc(-n3cccc3)cc2)C1 (centres undefined),-2.3,98.0,i
Cc1ccc(C)c(N2N=C(C(=O)Nc3ccc(N4CCOCC4)cc3)CCC2=O)c1,-0.9,96.0,i
Cc1ccc(N2C3=C(C(=O)CC(C)(C)C3)C(c3cn(C)nc3C)C3=C2CC(C)(C)CC3=O)cc1,-1.2,160.0,+
COc1ccc(C(=O)COC(=O)CNS(=O)(=O)c2ccc(C)cc2)cc1,0.0,96.0,i
COc1ccc(-c2cc3ccccc3n2CC(O)Cn2nc(C)cc2C)cc1 (centres undefined),2.9,106.0,i
COc1ccc(-c2cccc(NC(=O)c3cccs3)c2)nn1,-7.1,99.0,i
CS(=O)(=O)N1CCc2cc(-c3csc(NC(=O)C(c4ccccc4)c4ccccc4)n3)ccc21,-4.3,94.0,i
CCOC(=O)c1cc(CC)sc1NC(=O)c1ccc([N+](=O)[O-])c(N2CCOCC2)c1,-1.3,92.0,i
C=CCOc1ccccc1CN(C(=O)CCl)c1ccc2c(c1)OCO2,19.7,88.0,+
CN(C)c1ccc(C(CNC(=O)c2cccs2)N(C)C)cc1 (centres undefined),-0.5,105.0,i
Cc1nn(CCc2nn[nH]n2)c2nc(-c3ccc(C4CCCCC4)cc3)cc(C(F)(F)F)c12,0.0,101.0,+
COc1cc2c(cc1OC)[C@@H](NC(=O)COc1ccccc1)[C@H](OCc1ccccc1)C2,26.0,102.0,i
O=C(Nc1ccc(Cl)cc1)C1Cc2c(-c3ccccc3)ccnc2O1 (centres undefined),-1.6,100.0,i
Cc1ccccc1COC(=O)CCCC1=NS(=O)(=O)c2ccccc2N1,1.1,100.0,i
CCN(CC(=O)Nc1c(C(=O)OC)[nH]c2ccc(Cl)cc12)c1ccc2c(c1)OCO2,-3.7,113.0,+
SMILES,Granule exo inh,ABCB6 inh 2,Myeloid diff MLP
CCCCCC(=O)N1C[C@@H](n2cc(-c3ccc(F)cc3)nn2)[C@H](O)C[C@@H]1c1ccc(OC)cc1,-2.0,92.0,i
Cc1ccc(NC(=O)CSc2ccc3nnc(CCNC(=O)c4ccccc4)n3n2)c(C)c1,2.5,102.0,i
N#CC1=C(c2ccccc2)/C(=C/c2ccccc2)OC1=O,66.0*,107.0,?
Cc1nnc(SCC(=O)Nc2ccc([N+](=O)[O-])cc2)n1CC1CCCO1 (centres undefined),0.8,96.0,i
CCOc1ccccc1CN1CCNC(=O)C1CC(=O)NCc1nc(C)cs1 (centres undefined),5.5,98.0,i
CCOc1ccc2nc(NCCNC(=O)CC)c(C#N)cc2c1,-3.6,100.0,+
C=CCN(CC=C)Cc1c(C)[nH]c2c(C)c(C)ccc2c1=O,-0.1,114.0,i
CC(=O)Nc1ccccc1OCC(=O)NC(C)c1ccccc1 (centres undefined),26.9,100.0,i
CC1=Nc2ccc(C)cc2/C1=C/c1c(N)n2oc(C)cc2nc1=O,-13.9,113.0,+!
Cc1cccc(NC(=O)CS(=O)(=O)c2cn(C)c3ccccc23)c1C,-3.5,120.0,+
O=C1C2CCCN2C(c2ccccc2)N1c1ccc(Cl)cc1 (centres undefined),2.6,95.0,+
COc1ccc(N2C(=O)C3CCCN3C2c2ccc(Cl)cc2)cc1 (centres undefined),1.4,96.0,i
CC(C)(C)n1ncc2c(=O)n(CC(=O)NCc3ccco3)cnc21,-2.6,96.0,i
Cn1nnnc1Sc1ncnc2scc(-c3cccc4c3sc3ccccc34)c12,-2.1,96.0,+
Cc1nc2c(c3c1[nH]c1ccccc13)C(O)CC(C)(C)C2 (centres undefined),-1.2,97.0,i
COCCNC(=O)C1(C)CCCN(C(=O)COc2ccccc2)C1 (centres undefined),0.3,89.0,i
COc1cccc(N=CC=C2OC(C)(C)C(C)(C)O2)c1,0.6,102.0,i
CCOC(=O)c1ccc(NC(=O)c2ncn3c2C(=O)N[C@H](C)C3)cc1,-5.3,96.0,+
CC1(C)Cc2ccccc2C2CC(O)C(=O)N21 (centres undefined),-2.6,119.0,+
Cc1cc(Nc2ccc(F)cc2)nc(N)n1,-0.1,94.0,i
COc1cc(/C=C2\SC(=O)N(CCN)C2=O)ccc1OS(=O)(=O)c1cc(C)ccc1C,72.7*,101.0,i
CCn1cc(C(=O)NC(C)C2CC3CCC2C3)cn1 (centres undefined),1.9,101.0,i
COc1ccccc1CC(=O)NC1CCCc2ccccc21 (centres undefined),-0.1,111.0,i
CCOC(=O)c1ccc(NC(=O)c2nc(SC)ncc2Cl)cc1,-12.4,96.0,i
CC1=Nc2ccccc2/C1=C\c1nc(-c2ccc(C(F)(F)F)cc2)oc1O,8.0,557.0,+
SMILES,Granule exo inh,ABCB6 inh 2,Myeloid diff MLP
CC(=O)Oc1ccc(/C=N/NC(=O)c2ccc(N(C)S(=O)(=O)c3ccccc3)cc2)cc1,94.1*,101.0,i
CCC(=O)OCCNc1cc(Sc2nc3ccccc3s2)c2nonc2c1[N+](=O)[O-],102.6*,98.0,?
CC(C)[C@H](CO)Nc1nc(Nc2ccc(Cl)c(C(=O)O)c2)c2ncn(C(C)C)c2n1,1.5,91.0,i
CCCCN1C(=O)C(=O)N(CC(=O)Nc2sc(CC)cc2C(=O)OCC)C1=O,-3.1,100.0,i
Cc1c(Cl)ccc2c(C(=O)NCCN3CCCCC3)cc(-c3ccccn3)nc12,24.9,99.0,i
Cc1cc(N2CCN(C(=O)c3ccco3)CC2)n2nc(-c3cccc(F)c3)cc2n1,-1.4,97.0,+
Nn1c(COc2ccccc2F)nnc1SCC(=O)NC1CCCCC1,-1.4,100.0,i
Cc1ccc(NC(=O)OC(C)N2CCCCC2)cc1NC(=O)OC(C)N1CCCCC1 (centres undefined),-5.0,94.0,i
CC(=O)c1cccc(-c2ccnc3c2CC(C(=O)Nc2cccnc2)O3)c1 (centres undefined),-5.9,96.0,i
COc1ccc(/C=C2/SC(=S)N(CCC(=O)N3CCN(C)CC3)C2=O)cc1,?,92.0,i
Cc1cccc(CC(=O)NCCS(=O)(=O)N2CCN(c3cccc(Cl)c3)CC2)c1,-5.8,98.0,i
